Assay outcomes (PubChem BioAssay)
ARNT TACC3 PPI = ARNT/TACC3 interaction disruption | Q9Y6A5 | AlphaScreen His-ARNT PAS-B/GST-TACC3 binding, luminescence; TACC3 fragment carries E629A point mutation | inhibition, % at 9.99 µM | 0.66% of 390,000 active;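 active means mean inhibition of replicates at least 50% and at least half of replicates each reaching 50%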;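 further: 0% = complete ARNT plus TACC3 wells and 100% = ARNT alone without TACC3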
PfHsp90 yeast 2 = reduces growth (ATP signal) of yeast expressing P. falciparum Hsp90; S. cerevisiae expressing PfHsp90, BacTiter-Glo ATP, 48 h; yeast lacking PDR1 and PDR3 efflux regulators; inhibition, % at 9.4 µM; 0.32% of 310,000 active;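 active means every replicate shows inhibition above about 80%, whatever the replicate mean, limit read from the data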;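 further: 0% = DMSO neutral controls and 100% = 20 µM radicicol positive controls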
CASP6 VEID inh = inhibitors of human caspase-6 | purified caspase-6, Z-VEID-R110 cleavage fluorescence | inhibition, % at 12.5 µM | 0.53% of 350,000 active;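 active means mean inhibition across replicates at least about 35%, with every replicate also reaching that limit, limit read from the data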;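 further: 0% = median of neutral control wells and 100% = no fluorescence left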
Target sequence (P55212 24-179 limits assumed): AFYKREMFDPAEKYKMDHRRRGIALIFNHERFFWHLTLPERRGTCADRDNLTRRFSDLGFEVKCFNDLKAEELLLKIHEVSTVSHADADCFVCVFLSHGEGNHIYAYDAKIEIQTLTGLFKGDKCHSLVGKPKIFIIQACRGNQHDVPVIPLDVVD
Target sequence (P55212 194-293 limits assumed): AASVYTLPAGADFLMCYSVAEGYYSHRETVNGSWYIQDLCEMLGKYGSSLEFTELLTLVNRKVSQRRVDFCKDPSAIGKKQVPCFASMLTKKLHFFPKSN
SIRT5 block = sirtuin-5 (human) deacylase inhibition; Purified SirT5, succinyl-peptide AMC, trypsin-coupled fluorescence; inhibition, % at 15 µM; Q9NXA8; 1.1% of 330,000 active; in the data active means inhibition above about 15%
NSD2 inh = inhibitors of human histone methyltransferase NSD2; O96028; NSD2 peptide methylation, AlphaScreen, 120 min; inhibition, % at 12.5 µM; 0.54% of 310,000 active; AID 743445; in the data active means inhibition above about 50%
Numbers without * were called inactive; / = not tested or not shown; ! = not confirmed by another sample. This is a sample that favours compounds with a hit; in the whole collection about 2.1% have one here.

SMILES	ARNT TACC3 PPI	PfHsp90 yeast 2	CASP6 VEID inh	SIRT5 block	NSD2 inh
CCC(=O)N[C@@H]1CC[C@@H](CC(=O)NCC2CCCCC2)O[C@@H]1CO	-10	/	0	1	/
C[C@@H]1CN([C@@H](C)CO)S(=O)(=O)c2ccc(-c3cccc(C(=O)N(C)C)c3)cc2O[C@@H]1CN(C)C(=O)Cc1ccccn1	0	/	0	-3	/
C[C@H](CO)N1C[C@H](C)[C@@H](CN(C)Cc2ccc(-c3ccccc3)cc2)Oc2c(NC(=O)Nc3ccc(C(F)(F)F)cc3)cccc2C1=O	-1	-3	-3	2.6*	/
CCC(=O)N1C[C@H](C)[C@H](OC)CN(C)C(=O)c2cc(NC(=O)c3ccc(F)cc3)ccc2OC[C@@H]1C	-7	/	4	3	/
O=C(N/N=C\c1ccccn1)c1ccccc1O	59*	-6	-3	4	-10
C[C@@H]1CN([C@H](C)CO)C(=O)Cc2cc(NS(=O)(=O)c3ccc(F)cc3)ccc2O[C@@H]1CN(C)Cc1ccc(C(F)(F)F)cc1	6	/	1	23*	/
O=C(/C=C/c1ccco1)NC(=S)Nc1cccc(C(=O)O)c1	-34	-26	36*	22*	40
C/C(=N\Nc1nc2ccccc2s1)c1ccc2c(c1)OCO2	-2	-21	-3	-1	1
O=C(Cc1ccncc1)NCC[C@H]1CC[C@@H](NC(=O)C2CC2)[C@@H](CO)O1	6	/	-2	2	/
N#Cc1c(/N=C/c2ccc(-c3ccccc3C(=O)O)o2)sc2c1CCCC2	7	2	57*	8	45
Cc1ccc(S(=O)(=O)Nc2ccc3c(c2)C(=O)N([C@H](C)CO)C[C@H](C)[C@@H](CN(C)Cc2ccc(C(F)(F)F)cc2)OCCCC[C@H](C)O3)cc1	8	/	4	21*	/
CN1C(=O)c2cc(NC(=O)c3cccs3)ccc2OC[C@H]2O[C@H](CC(=O)NCC(F)(F)F)CC[C@@H]21	0	/	1	-3	/
C[C@H](CO)N1C[C@H](C)[C@@H](CN(C)C(=O)c2ccccn2)Oc2cc(C#Cc3ccc(F)cc3)ccc2S1(=O)=O	4	/	-3	3	/
C[C@H](CO)N1C[C@H](C)[C@@H](CN(C)S(=O)(=O)c2ccc(Cl)cc2)Oc2ccc(NS(=O)(=O)c3ccc(Cl)cc3)cc2CC1=O	15	/	0	4	/
COc1ccc(C(C)=O)cc1CSc1nnc(Nc2ccccc2C)s1	-8	-12	/	/	-2
CCCN(C)C[C@H]1Oc2cc(C#Cc3ccc(F)cc3)ccc2S(=O)(=O)N([C@H](C)CO)C[C@@H]1C	23	/	-2	15*!	/
COC(=O)[C@@]1(Cc2ccccc2)N=C(c2ccc(OCCCO)cc2)O[C@H]1c1ccccc1CN=[N+]=[N-]	4	/	1	20*	/
O=C(C[C@@H]1CC[C@H](NC(=O)CCN2CCCCC2)[C@H](CO)O1)Nc1ccc(-c2ccccc2)cc1	-2	/	-2	-1	/
C[C@H](CO)N1C[C@H](C)[C@H](CN(C)S(=O)(=O)c2cn(C)cn2)Oc2ccc(NS(=O)(=O)c3cccs3)cc2C1=O	4	/	-1	15*	/
C[C@@H]1CN([C@H](C)CO)C(=O)c2c(c3ccccc3n2C)-c2ccccc2CO[C@H]1CN(C)Cc1cccc2c1OCCCO2	/	/	-1	23*	/
O=S(=O)(c1ccc(F)cc1)N1CCCCN2[C@H](CO)[C@H](c3ccc(-c4ccccc4F)cc3)[C@H]2C1	5	/	0	-1	/
O=S(=O)(c1ccc(F)cc1)N1CCCCN2[C@H](C1)[C@H](c1ccc(-c3ccccc3F)cc1)[C@@H]2CO	11	/	-1	17*	/
CCCCCNC(=O)C(c1cc2ccccc2o1)n1c(=O)c(-c2cc3ccccc3[nH]2)nc2ccccc21 (stereo unspecified)	/	/	-2	-1	/
CN1c2ccc(C3=CCCCC3)cc2[C@@H]2[C@@H](CCN2C(=O)C2CC2)[C@@H]1CO	/	/	0	1	/
CC(=O)NC(c1ccc(C(C)C)cc1)c1ccc2cccnc2c1O (stereo unspecified)	5	108*	1	-1	-3
Cc1ccc2c(c1)c(C1=c3ccccc3=NC1=O)c(O)n2C	-5	1	0	-1	6
COc1cc(N/N=C/c2ccccc2O)ncn1	63*	-14	/	/	-4
C[C@@H]1CN([C@@H](C)CO)C(=O)Cc2cc(NS(=O)(=O)c3ccc(F)cc3)ccc2O[C@H]1CN(C)Cc1ccc(C(F)(F)F)cc1	17	/	0	36*	/
